Inconclusive results are not listed. A call without a number means that no potency is given here. Active and inactive are the calls of the source. The call rests on the fitted dose curve; in most records, active means well fitted inhibition curve with a large enough effect; inconclusive means small, poorly fitted or top-dose-only effect; inactive means flat fitted curve, though single readings scatter.

Sequence of Glutathione peroxidase 1 (Homo sapiens) (P07203 whole entry, looked up): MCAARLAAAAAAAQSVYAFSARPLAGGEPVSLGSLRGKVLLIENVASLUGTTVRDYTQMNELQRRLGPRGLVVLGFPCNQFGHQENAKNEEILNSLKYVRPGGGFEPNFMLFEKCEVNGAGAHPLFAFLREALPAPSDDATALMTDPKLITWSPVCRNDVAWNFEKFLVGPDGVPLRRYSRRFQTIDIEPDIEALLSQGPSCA

In this assay the target is Glutathione peroxidase 1 (Homo sapiens) (UniProt P07203). The assay is described as follows: Primary qHTS Assay for Inhibitors of Recombinant Selenoprotein Glutathione Peroxidase 1 (GPX1) (AID 1845191). Further: nearly all actives have a fitted effect of over 65% in size. The settings on record: recombinant GPX1, GR-coupled NADPH fluorescence, 15 min; series mostly up to 48.8 µM; activity, negative = inhibition: at the top concentration. The essentials:
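10 nM GPX1 + cpd, 30 min RT; start w/ 1 mM GSH, 0.5 mM cumene hydroperoxide, 0.5 mM NADPH, 100 nM GR, 0.01% BSA; buffer 50 mM Tris-HCl pH 7.5, 2 mM EDTA, 150 mM NaCl; Fl 340/450, 0 & 15 min.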
Turning to `COc1nccc(-c2c(-c3ccc(F)cc3)ncn2C2CCC(O)CC2)n1` (centres undefined), the Potency entry is “inactive”.

In the case of `COc1ccc(-c2cc3nccn3c(Nc3ncccc3C(N)=O)n2)cc1OC`, the result was inactive.

For the molecule `O[C@@H](COc1cccc2ncccc12)CN1CCN(C2c3ccccc3[C@@H]3[C@H](c4ccccc42)C3(F)F)CC1` (some centres undefined), the Potency result was “inactive”.

For `CCn1c(-c2nonc2N)nc2cncc(CNC3CCNCC3)c21`, the Potency entry is “inactive”.
